# Compound activity from PubChem.
# D1 agonist: activates the human D1 dopamine receptor; P21728; HEK293 T-REx D1 cells, calcium flux, agonist mode; activation, % at 2 µM; 360,000 compounds, 1% hits; AID 504660; in the data active = activation above about 30%; note: 0% is about no effect
# Target sequence (P21728 whole entry, looked up): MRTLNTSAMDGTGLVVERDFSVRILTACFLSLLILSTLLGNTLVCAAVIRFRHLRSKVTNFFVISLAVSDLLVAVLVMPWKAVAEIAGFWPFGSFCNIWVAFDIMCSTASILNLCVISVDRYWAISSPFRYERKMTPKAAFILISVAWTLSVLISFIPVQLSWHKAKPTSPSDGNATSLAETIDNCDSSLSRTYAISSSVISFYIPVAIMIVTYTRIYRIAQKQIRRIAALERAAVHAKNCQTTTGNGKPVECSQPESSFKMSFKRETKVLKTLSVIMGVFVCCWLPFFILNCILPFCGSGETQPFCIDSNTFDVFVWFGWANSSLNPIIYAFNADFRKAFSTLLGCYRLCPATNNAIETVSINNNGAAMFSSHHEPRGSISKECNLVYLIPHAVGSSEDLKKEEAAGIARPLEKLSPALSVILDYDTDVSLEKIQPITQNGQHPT
#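 Inducible HEK293 T-REx D1 cells, force-coupled to calcium signalling, were plated at 4000 cells/well with tetracycline and held overnight at 30 C. After no-wash calcium dye loading, compound-evoked calcium rise over 180 s flagged agonists.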
# D3 ag: agonists of human D3 dopamine receptor; D3R DiscoveRx beta-arrestin cells, luminescence, 90 min; max activation, %; 410,000 compounds, 0.58% hits; AID 652048; in the data active = max activation above about 30%; note: 0% is about no effect
#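 Cells at 1500/well, incubated overnight, then treated with pinned compounds (dopamine as control) for 90 min at 37 degrees C. DiscoveRx reagent added for 30 - 60 minutes at room temperature; luminescence read.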
# D1 antagonist: blocks dopamine activation of the human D1 receptor; P21728; HEK293 TREx D1 cells, calcium flux, dopamine EC80; hits give low values; activity change, negative = inhibition, % at 10 µM; 360,000 compounds, 3.2% hits; in the data active = activity change below about -30%; note: % is set by controls: 0 for no effect and ±100 for the full control effect
#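 Allosteric or orthosteric antagonism assessed as attenuation of the calcium response to EC80 dopamine, added 180 s after compound, in induced HEK293 Trex D1 cells loaded with no-wash calcium dye.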
# D3 antag: antagonists of human D3 dopamine receptor | max response, negative = inhibition, % | 360,000 compounds, 2.5% hits | D3R cells, DiscoveRx beta-arrestin luminescence, antagonist mode; hits give low values | AID 652054; in the data active = max response below about -50%; inconclusive = no clear call, values can overlap the other calls; note: % is set by controls: 0 for no effect and ±100 for the full control effect
#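 Cells plated overnight at 1500 cells/well, then exposed to library compounds with dopamine controls for 90 minutes at 37 degrees C. DiscoveRx reagent added for 30–60 minutes at room temperature; luminescence read, quantitative HTS format.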
# D1 potentiator: potentiators of human D1 dopamine receptor; P21728; HEK293 TREx D1 cells, calcium flux, dopamine EC20 potentiation; potentiation, % at 10 µM; 360,000 compounds, 0.036% hits; AID 504651; in the data active = potentiation above about 30%; note: 0% is about no effect
# The depositor's hits bear a star; ? = inconclusive; / = no result shown. Shown are actives, neighbours in structure and some others; about 6.1% of the full set was active somewhere.
SMILES,D1 agonist,D3 ag,D1 antagonist,D3 antag,D1 potentiator
N[C@@H](C(=O)N[C@@H]1C(=O)N2C(C(=O)O)=C(CSc3cn[nH]n3)CS[C@H]12)c1ccc(O)cc1,/,-13,/,/,/
O=C(COn1nnc2ccc(Cl)cc21)NC1CCS(=O)(=O)C1 (stereo unspecified),2,-9,-9,-12,-1
COc1cc(NC(=O)CC[C@H]2O[C@@H](n3cnc4c(NC(=O)c5ccccc5)ncnc43)[C@H](O)[C@@H]2O)cc(OC)c1OC,/,-10,/,-52*,/
CCC1CN(C(=O)Nc2ccccc2C(F)(F)F)c2ccccc2S1 (stereo unspecified),1,-19,0,/,0
Cc1nn(Cc2ccc([N+](=O)[O-])cc2)c(=O)n1-c1c(F)cccc1F,1,1,-4,-61*,-3
Cc1cccc(NC(=S)NCCc2ccc3c(c2)OCCO3)c1C,4,2,-46*,15,-6
O=c1cc(-c2ccccc2)nc(SCc2ccc(Cl)cc2)[nH]1,0,1,-15,27,-5
Cc1cccc(NC(=S)NC2CC3CCCC(C2)N3Cc2cccs2)c1 (stereo unspecified),13,-29,-89*,-87*,-20
Cc1nn(Cc2ccc(Br)cc2)c(C)c1NC(=O)c1nn(C)cc1Cl,7,-4,-39*,-16,9
Cc1onc(-c2c(F)cccc2Cl)c1C(=O)NC(=S)Nc1c(C)n(C)n(-c2ccccc2)c1=O,0,-6,-67*,-15,-10
NC(=O)CSc1nnc(-c2cccs2)n1Cc1ccco1,0,1,-25,6,-5
CCN1CCN(Cc2ccc(OCc3ccccc3)c(OC)c2)CC1,1,-9,7,-19,-3
CCOc1ccccc1NC(=O)CSc1nc2c(oc3ccccc32)c(=O)n1-c1ccc(F)cc1,2,3,-19,/,-2
CCn1c(C)c(C)c2cc(C(=O)NCc3ccc(OC)cc3OC)ccc21,3,-5,12,/,1
Cc1nc2nc(NCc3ccc(Br)cc3)[nH]n2c(=O)c1Cc1ccccc1,-1,-10,3,/,-2
CCOC(=O)N1CCc2c(sc3c2c(=O)n(Cc2ccccc2)c(=O)n3Cc2ccccc2Cl)C1,0,5,4,/,-2
CCOc1ccc(NC(=O)Cn2c(=O)n(CCc3ccccc3)c(=O)c3c4c(sc32)CCCC4)cc1,-1,5,-36*,/,-2
CCOC(=O)CN(C(=O)CSc1nnc(-c2cccc(OC)c2)o1)c1ccc(F)cc1,56*,-6,-22,0,0
O=C(N/N=C/c1cccnc1)c1ccc2c(c1)OCO2,3,-5,-35*,1,-3
CC(=O)N1CCN(C(C)=O)C1c1ccccc1,6,1,-7,-11,-4
COc1cccc(COC(=O)C2CCN(S(=O)(=O)c3ccc(C)cc3C)CC2)c1OC,18,4,-44*,11,-18
COCCNCCOc1ccccc1-c1ccccc1,17,-10,-31*,-83*,-7
CCOC(=O)N1CCN(CC(O)c2ccc3c(c2)CCN3)CC1 (stereo unspecified),1,-1,-3,-4,1
CCCOc1ccc(-c2nc(N3CCN(C)CC3)c3ccccc3n2)cc1,5,-10,-4,-59*,-12
COc1cc(NCc2ccc3nc(N)nc(N)c3c2C)cc(OC)c1OC,/,-11,/,/,/
SMILES,D1 agonist,D3 ag,D1 antagonist,D3 antag,D1 potentiator
Cc1ccccc1Cn1ccc(NC(=O)CCSc2nc(-c3ccco3)cc(C(F)(F)F)n2)n1,8,7,31,-10,-2
Cc1ccc(-c2nn(CC(=O)Nc3cccc(C(F)(F)F)c3)c(=O)c3ccccc23)cc1,4,6,9,/,4
COc1cc(CNCCO)cc(Br)c1OCc1ccccc1Cl,69*,-1,9,16,5
O=C1CCc2cc(S(=O)(=O)NCc3ccccc3)cc3c2N1CC3,2,2,1,6,-4
COc1ccc(CCNc2nnc(Sc3nnnn3-c3ccccc3)s2)cc1OC,3,8,-53*,27,-6
CSc1cccc(NC(=O)CN2CCN(Cc3ccccc3C)S2(=O)=O)c1,4,-19,0,/,-2
O=C(NC1CC1)c1cccc(Oc2ccccc2)c1,1,1,0,0,-5
COc1ccc(S(=O)(=O)N(CCc2ccccc2)CC(=O)N2CCOCC2)cc1,1,-2,-74*,6,-4
Cc1cccc(-n2ncc3c(NCCc4ccc(S(N)(=O)=O)cc4)ncnc32)c1,0,-10,-48*,-24,-10
CCc1ccc(NC(=O)N2CCOc3ccc(Cl)cc32)cc1,3,-11,-2,/,-2
CCOc1cc(N2CCOCC2)c(OCC)cc1NC(=O)c1cccc(N(C)C)c1,1,6,-16,16,-5
COc1cccc(C(c2nnnn2-c2c(C)cccc2C)N2CCN(C/C=C/c3ccccc3)CC2)c1OC (stereo unspecified),/,-24,/,-121*,/
CCn1nc(C)c(Br)c1-c1nc(CS(=O)(=O)c2ccc(F)cc2)no1,1,-2,-8,13,-8
O=C(CCS(=O)(=O)c1ccccc1)N1CCN(c2cccc(C(F)(F)F)c2)CC1,21,-5,-20,3,-10
COc1ccc(NC(=S)c2ccncc2)cc1,5,-10,-7,-9,2
CCOC(=O)C1CCCN(c2c(N3CCN(c4ccccn4)CC3)c(=O)c2=O)C1 (stereo unspecified),1,2,-52*,3,-12
CCOC(=O)c1cccc(NC(=O)c2ccc3snnc3c2)c1,14,2,-23,/,-4
O=C(Nc1cccc(C(F)(F)F)c1)c1cnn(-c2cccc(F)c2)c1C1CCNCC1,0,-13,7,/,-4
CC(C)OCCCNC(=O)CCCn1c(SCC(N)=O)nc2c(sc3ccccc32)c1=O,3,-8,2,/,1
Cc1ccc(SC[C@H](C)CN2CC[C@H](C)CCC2=O)cc1,8,7,-12,9,3
CC1CCCN(S(=O)(=O)c2ccc(NC(=O)c3nc(SC(C)C)ncc3Cl)cc2)C1 (stereo unspecified),2,-8,-3,/,3
COc1cccc(CN2C(=O)c3ccccc3Sc3ccc(C(=O)NCc4ccccc4)cc32)c1,3,-9,10,/,-1
COc1ccccc1NC(=O)CN1CCC(n2nnc3cc(F)ccc32)CC1,1,-6,-46*,?,-9
CCCNCC1COc2ccccc2O1 (stereo unspecified),1,-44,-21,-70*,-14
CC(=O)Nc1ccc(-c2ccnc3c2CC(C(=O)Nc2ccc(Cl)c(C(F)(F)F)c2)O3)cc1 (stereo unspecified),/,-9,/,-66*,/
Cc1cc(C)cc(Nc2nc3c(S(=O)(=O)c4cccc(Cl)c4)nnn3c3ccsc23)c1,1,54*,4,/,-6
